Measurements reported in paper PMC5540273 (PLoS ONE, 2017).

test system: PDGFRA
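Further: kd values determined as follow-up on hits from a single-replicate KINOMEscan panel screen.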

Row | SMILES | Kd [nM]
1 | Cc1ccc(NC(=O)c2cccc(C#N)c2)cc1-c1ccc(C(=O)Nc2ccncc2)cc1 [GSK1398463] | 170
2 | Cn1ccc2ncnc(Oc3ccc(NC(=O)Nc4cccnc4)c(Cl)c3)c21 | 110
3 | O=C(Nc1ccccc1)Nc1ccc(Oc2ccc3nccn3n2)cc1 | 71

test system: PDGFRB

Row | SMILES | Kd [nM]
4 | Cc1ccc(NC(=O)c2cccc(C#N)c2)cc1-c1ccc(C(=O)Nc2ccncc2)cc1 [GSK1398463] | 13
5 | COc1cc2c(Nc3cccc(NC(=O)c4ccccc4)c3)ncnc2cc1OCCCN1CCOCC1 [GSK223810] | 560
6 | O=C(Nc1n[nH]c2nc(-c3ccco3)c(Br)cc12)c1ccc(CN2CCCC2)cc1.O=C(O)[C@H](O)[C@@H](O)C(=O)O [SB-742352] | 67
7 | Cn1ccc2ncnc(Oc3ccc(NC(=O)Nc4cccnc4)c(Cl)c3)c21 | 95
8 | CC(=O)Nc1n[nH]c2ncc(-c3ccccc3)cc12 [SB-548492] | 270
9 | COc1ccc(NC(=O)Nc2ccc(C)c(-c3ccc(C(=O)Nc4ccncc4)cc3)c2)cc1 [GSK1398475] | 48
10 | O=C(Nc1ccccc1)Nc1ccc(Oc2ccc3nccn3n2)cc1 | 62

test system: PDPK1

Row | SMILES | Kd [nM]
11 | CC(C)(C)OC(=O)NC1CCCN(c2cc(-c3ccc4c(N)n[nH]c4c3)nc(N)n2)C1 (centres unmarked) [GSK2286096] | 37
12 | Nc1nc(-c2ccc3c(N)n[nH]c3c2)cc(N2CCCCC2)n1 [GSK2228768] | 540
13 | COc1cc2c(Nc3cccc(NC(=O)c4ccccc4)c3)ncnc2cc1OCCCN1CCOCC1 [GSK223810] | > 10000
14 | CSc1ccc(NC2=C(c3ccccc3Cl)C(=O)NC2=O)cc1 [SB-342411] | > 10000
